Reference: PubChem BioAssay
Values without a mark were called inactive. How the calls were made is not given here.

target: Pantothenate synthetase (Mycobacterium tuberculosis (strain ATCC 25618 / H37Rv)) (UniProt P9WIL5); experiment: Recombinant Mtb pantothenate synthetase (PanC) inhibitors, coupled enzyme, confirmatory (AID 375); conditions: coupled enzyme assay; at 10 µM, active compounds read high;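 further: 0% = full reaction with vehicle and 100% = no enzyme background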
Sequence (P9WIL5 whole entry, looked up): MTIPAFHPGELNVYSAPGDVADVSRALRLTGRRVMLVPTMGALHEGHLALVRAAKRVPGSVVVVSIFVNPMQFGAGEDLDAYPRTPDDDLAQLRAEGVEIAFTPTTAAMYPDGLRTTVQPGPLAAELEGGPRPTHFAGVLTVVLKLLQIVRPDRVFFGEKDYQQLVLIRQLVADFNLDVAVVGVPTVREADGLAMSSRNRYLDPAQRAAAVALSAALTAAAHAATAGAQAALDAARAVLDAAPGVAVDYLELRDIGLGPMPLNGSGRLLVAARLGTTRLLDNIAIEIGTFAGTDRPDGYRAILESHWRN

Row | SMILES | inhibition
1 | N#Cc1c(N2CCOCC2)nc(N2CCCCC2)c2c1CCN(C1CCCCC1)C2 | 0%
2 | Cc1c(NC(=O)CCc2ccc(S(=O)(=O)N3CCOCC3)cc2)c(=O)n(-c2ccccc2)n1C | 2%
3 | COCCNC(=O)C(C)OC(=O)c1nsc(Cl)c1Cl (stereo not given) | 0%
4 | Cc1nn(C)cc1NC(=O)CCSc1nc(-c2ccco2)cc(C(F)(F)F)n1 | 0%
5 | CN1CCN(C(c2cccc(C(F)(F)F)c2)c2nnnn2C(C)(C)C)CC1 (stereo not given) | 1%
6 | O=C1N(c2ccccc2)C2CS(=O)(=O)CC2N1c1ccc(Br)cc1 (stereo not given) | 0%
7 | O=C(Nc1ccccc1)N(O)c1ccc(Cl)cc1 | 4%
8 | Cn1c(SCc2cccc3ccccc23)nnc1-c1ccco1 | 0%
9 | O=C(CN1CCN(C2CCCCC2)CC1)Nc1ccccc1-c1ccccc1 | 6%
10 | CCc1cc2c(=O)n(C(C)C(=O)OC3CCCCC3)cnc2s1 (stereo not given) | 0%
11 | Cc1cccc(C)c1-n1nnnc1SCSc1nnnn1-c1c(C)cccc1C | 1%
12 | CCOC(=O)Cc1cc(=O)n2[nH]c(C)c(-c3ccc(OC)cc3)c2n1 | 6%
13 | CCOC(=O)c1ccc(NS(=O)(=O)c2cccc3nsnc23)cc1 | 8%
14 | CCc1ccc(CNCc2cccnc2)cc1 | 0%
15 | CCOc1ccc(NC(=O)CN2C(=O)C3CCCN3C2=O)cc1 (stereo not given) | 0%
16 | CCOC(=O)c1ccc(Oc2nc(NC)nc(OC)n2)cc1 | 0%
17 | Cc1ccc2cc3cc(C(=O)NCCN4CCOCC4)oc3nc2c1 | 4%
18 | O=c1oc2ccccc2c(O)c1C=NCc1ccccn1 | 0%
19 | COc1cc(OC)cc(-n2nnnc2SCC(=O)N2CCCC2)c1 | 0%
20 | COc1ccc(-n2c(SCCC(=O)O)nnc2-c2ccncc2)cc1 | 5%

Row | SMILES | inhibition
21 | CCc1c(C(=O)N2CCOCC2)csc1C | 0%
22 | CCN(CC)c1ccc2c(c1)CCCN2 | 3%
23 | O=C(Nc1ccccc1)N(CCCN1CCOCC1)Cc1cc2cc3c(cc2[nH]c1=O)OCCO3 | 0%
24 | C=CCn1c(SCC2=C(C(=O)OCC)C(C)NC(=O)N2)nnc1C1CCCCC1 (stereo not given) | 0%
25 | O=C(CCCn1c(=S)[nH]c2ccccc2c1=O)N1CCCCC1 | 0%
26 | Cc1cc(Nc2ccc(N3CCC(C)CC3)cc2)n2ncnc2n1 | 0%
27 | CC(=O)c1cccc(NC(=O)N2CCCc3ccccc32)c1 | 1%
28 | CC(C)CCn1c(SCC#N)nc2c(sc3ccccc32)c1=O | 2%
29 | COCc1nnc(SCC(=O)NC(C)c2ccccc2)n1-c1ccccc1 (stereo not given) | 4%
30 | Cc1cc(NCCCn2ccnc2)n2c(nc3ccccc32)c1C#N | 0%
31 | C=CCSc1nnc2n(CCc3ccccc3)c(=O)c3c4c(sc3n12)COC(C)(C)C4 | 0%
32 | CCOc1ccccc1N1Cc2cc(C)c(C)cc2C1 | 0%
33 | O=C(CSc1nnc(-c2ccccc2Br)o1)Nc1cccc2ccccc12 | 2%
34 | Nc1scc(-c2ccncc2)c1Cl | 7%
35 | O=C(c1ccc(=O)[nH]c1)N(Cc1ccco1)C1(C(=O)NC2CCCC2)CCCCC1 | 0%
36 | CC1(C)CC(=O)C2=C(C1)OC(=O)C2(NC(=O)c1cccs1)C(F)(F)F (stereo not given) | 1%
37 | Cc1cc(C)nc(N(C#N)CC(=O)N2CCC(C(N)=O)CC2)n1 | 1%
38 | O=C(Nc1ccccc1C(=O)NCC1CCCO1)c1ccco1 (stereo not given) | 1%
39 | CC1CN(C(=O)CSc2nnc(-c3ccc(Cl)cc3)n2C)CC(C)O1 (stereo not given) | 0%
40 | Cn1c(=O)c2c(nc(NCCCO)n2CCc2ccccc2)n(C)c1=O | 0%
